TEAD-YAP inh: TEAD-YAP interaction inhibition, primary screen, TEAD-YAP interaction inhibitor project, luminescence, HEK-TIYL cells | TEAD-Gal4/YAP UAS-luciferase luminescence | 640,000 compounds, 1.4% hits | inhibition, % at 9.12 µM; in the data active = inhibition above about 32%
MITF inh: MITF inhibitors, primary screen, biochemical, AlphaScreen, human; inhibition, % at 2.6 µM; 650,000 compounds, 0.91% hits; AlphaScreen MITF homodimerization, bead proximity signal; Microphthalmia-associated transcription factor (Homo sapiens), O75030; in the data active = inhibition above about 50%
GPR151 activ: activators of human GPR151, primary screen, cell-based, PathHunter beta-arrestin, luminescence. activation, % at 11.2 µM. 650,000 compounds, 1% hits. PathHunter beta-arrestin GPR151 cells. G-protein coupled receptor 151 (Homo sapiens), Q8TDV0; in the data active = activation above about 4.9%
Target sequence (Q8TDV0 whole entry, looked up): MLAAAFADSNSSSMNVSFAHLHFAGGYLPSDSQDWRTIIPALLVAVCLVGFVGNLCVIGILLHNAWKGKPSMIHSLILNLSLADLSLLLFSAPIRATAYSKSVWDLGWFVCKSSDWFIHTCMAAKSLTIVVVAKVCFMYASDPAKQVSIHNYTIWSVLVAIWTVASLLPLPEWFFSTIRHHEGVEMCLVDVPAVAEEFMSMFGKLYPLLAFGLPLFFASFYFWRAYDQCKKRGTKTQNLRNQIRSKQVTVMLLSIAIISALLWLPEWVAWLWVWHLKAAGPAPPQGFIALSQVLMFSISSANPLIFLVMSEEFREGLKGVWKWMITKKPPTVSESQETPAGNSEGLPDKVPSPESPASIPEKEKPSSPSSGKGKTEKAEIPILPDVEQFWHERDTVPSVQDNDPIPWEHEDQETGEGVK
FBW7 activator: FBW7 E3 ligase activators, primary screen, biochemical, AlphaScreen, human. F-box/WD repeat-containing protein 7 (Homo sapiens), Q969H0. AlphaScreen FBW7–phospho-cyclin E peptide binding, activator screen. normalized activity (activation), % at 26.1 µM. 650,000 compounds, 0.13% hits; in the data active = normalized activity above about 1.9%;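 note: purified mutant Fbw7 with reduced substrate affinity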
Large screens that a line does not name were inactive. Most compounds without a hit are left out; they make up all but 3.5% or so of the library.

OCCCNc1cc(-c2cccc(C(F)(F)F)c2)nc(-c2ccccn2)n1	TEAD-YAP inh 33
NCCOc1cc(C(=O)Nc2ccc3[nH]ncc3c2)ccn1	TEAD-YAP inh 72.2
O=C(CSc1n[nH]c(-c2ccccc2)n1)Nc1ccccc1Cl	none
CCN1/C(=C/c2cc[n+](-c3ccc(Cl)cc3)cc2)C=Cc2ccccc21	TEAD-YAP inh 91
O=C(NCc1cn[nH]c1-c1ccc(F)cc1)C1CC(Cc2ccc(F)cc2)=NO1 (stereo not given)	none
O=C(COc1cccc2ccc(N3CCOCC3)nc12)Nc1cccc(F)c1	TEAD-YAP inh 33.9
O=C(Nc1nc(-c2ccncc2)cs1)c1ccc(S(=O)(=O)N2CCCCC2)cc1	none
Cc1cccc(NC(=S)N(CCCN2CCCC2)Cc2cccs2)c1	none
Cc1cc2ncn(C(=O)c3c(-c4c(Cl)cccc4Cl)noc3C)c2cc1C	FBW7 activator 2.4
Cc1ccnc(NC(=S)NC(=O)c2cccc(Br)c2)c1	TEAD-YAP inh 33
CCOC(=O)N1CCN(Cc2cc(Cl)c3cccnc3c2O)CC1	TEAD-YAP inh 76
CN=c1scc(-c2cccs2)n1/N=C/c1ccccc1O	TEAD-YAP inh 95.0
CC(=O)Nc1cccc(-c2cnc3c(N4CCOCC4)nccn23)c1	TEAD-YAP inh 79
CCCC(=O)NC(c1ccc(Cl)cc1)c1ccc2cccnc2c1O (stereo not given)	TEAD-YAP inh 88
O=c1c(Oc2ccc(F)cc2)coc2c(O)c(O)ccc12	MITF inh 82.7
COC(=O)c1ccc(NC(=O)c2ccc(OC)c([N+](=O)[O-])c2)cc1	FBW7 activator 3.7
CN(C(=O)C1CC1)c1ccccc1C(=O)NCc1ccccc1	none
CCOc1ccc(C)cc1S(=O)(=O)Nc1ccc(I)cc1	TEAD-YAP inh 42
COc1cccc(/C=N/NC(=O)c2cccc(Cn3cccn3)c2)c1O	none
COc1ccccc1C(=O)Nc1nc2ccccc2s1	TEAD-YAP inh 95.0
O=C(Nc1ccc(O)cc1C(=O)O)c1cccc([N+](=O)[O-])c1	MITF inh 53
Cn1nccc1C(=O)Nc1ccc(OC(=O)c2ccnn2C)cc1	TEAD-YAP inh 34
CCCN(C(=O)CCl)C1CCS(=O)(=O)C1 (stereo not given)	TEAD-YAP inh 50
COc1ccccc1/C=N/NC(=O)c1cc(-c2ccc(C)cc2)n[nH]1	none
CC(C)N(CCNc1nc(Nc2ccc3ncccc3c2)nc2c1ncn2-c1ccsc1)C(C)C	TEAD-YAP inh 44
c1ccc(CNc2ccc3ncc(-c4ccco4)n3n2)nc1	TEAD-YAP inh 53
COC1(OC)N=C(N)C2(C#N)C(c3cccc(OCc4ccccc4)c3)C12C#N (stereo not given)	none
CCOc1ccccc1CN1CCc2nnc(C(C)NC(=O)C3CCOCC3)n2CC1 (stereo not given)	none
Cc1cc(C=C2C(=O)NC(=S)NC2=O)c(C)n1-c1cccc(C(=O)O)c1	MITF inh 78
O=C(NCc1ccncc1)c1ccc2cncc(-c3cc4ccccc4o3)c2n1	none
Cc1cc(-c2ccccc2)n(-c2cc(Nc3cccc(F)c3)ncn2)n1	none
NS(=O)(=O)c1ccc(Nc2nccc(-c3cccc(OCCN4CCCCC4)c3)n2)cc1	TEAD-YAP inh 68
Cc1c(C(=O)C(=O)NCCN(C)C)c2ccccc2n1C	none
COc1ccc(C(=O)O/N=C(\N)c2ccccn2)c(OC)c1	TEAD-YAP inh 41
Cc1ccc2oc(-c3ccc(Cl)c(NC(=O)Cc4ccccc4)c3)nc2c1	none
O=C1CCCN1CCCNc1nc(Nc2ccccn2)nc2c1ncn2-c1ccccc1	none
O=C1NC(=S)S/C1=C\c1ccc(Cl)c([N+](=O)[O-])c1	none
O=C(Nc1nnc(N2CCCC2)s1)Nc1ccccc1F	none
COc1ccc(CCNc2nc(-c3ccc(C(=O)NC4CC4)cc3)nc3c2ncn3CCN2CCCC2=O)cc1	TEAD-YAP inh 39.2
CCOC(=O)c1c(NC(=O)CSc2ncnc3sc4c(c23)CCC4)sc2c1CCCC2	none
O=C(/C=C/N1CCN(C/C=C/c2ccccc2)CC1)C(F)(F)F	none
Cc1cc(NCc2ccccc2)n2ncnc2n1	none
CCc1ccc(S(=O)(=O)Nc2ccc3oc(C)c(C(=O)OC)c3c2)cc1	TEAD-YAP inh 60.1
O=C(Nc1cccs1)N1CCC(Cn2cnc3ccccc32)CC1	none
O=C(c1ccco1)N1CCN(c2ncc(-c3ccc(CO)cc3)n3ccnc23)CC1	TEAD-YAP inh 39, FBW7 activator 4.8
CC(=O)c1ccc(NC(=O)c2c[nH]c(=O)n(-c3ccc(F)c(Cl)c3)c2=O)cc1	none

Screens from PubChem BioAssay.
